PfHsp40 yeast: restores yeast growth despite PfHsp40 toxicity; S. cerevisiae expressing PfHsp40, growth rescue, ATP luminescence; growth rescue, % at 12.5 µM; 0.68% of 340,000 active; in the data active = growth rescue above about 28%, passing the limit was not always enough; inconclusive = no clear call, values can overlap the other calls;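 note: yeast W303a lacking pdr1 and pdr3 grown in galactose medium; growth measured after three days at 30 °C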
Sa ugtP lethal: growth inhibition of S. aureus ugtP deletion strain; 0.54% of 330,000 active; S. aureus RN4220 ugtP deletion, OD600 growth, 16 h; AID 1259309; growth inhibition, % (concentration not given with the values); in the data active = growth inhibition above about 68%;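 note: plate controls were untreated wells for no effect and antibiotic for full effect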
RN4220 kill: kills Staphylococcus aureus RN4220; S. aureus RN4220 growth, OD600, 16 h; inhibition, % (concentration not given with the values); 0.33% of 330,000 active; AID 1259311; in the data active = inhibition above about 85%;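 note: plate controls were untreated cells for no effect and reference antibiotic for full effect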
TcdB inh: TcdB glycohydrolase inhibition | inhibition, % at 9.99 µM | AID 652162 | 0.24% of 350,000 active | P18177 | TcdB glycohydrolase enzymatic assay, plate reader; in the data active = inhibition above about 10%
PrP UTR inh: inhibition of PrP 5' UTR reporter expression; cell-based PrP 5' UTR mRNA reporter, plate reader; inhibition, % (no concentration beside the values); 0.35% of 340,000 active; AID 488862; in the data active = inhibition above about 52%; note: 0 = median of the neutral control wells
* = called active by the depositor; ? = inconclusive; . = no result given. Sampled rows, rich in hits. Any-hit rate of the full collection: about 1.2%.

SMILES	PfHsp40 yeast	Sa ugtP lethal	RN4220 kill	TcdB inh	PrP UTR inh
Cc1ccc(C)c(NC(=S)NNC(=O)c2csc3c2CCC(C)C3)c1 (stereo not drawn)	62*	-17	-9	.	.
COc1ccc(/C=N/n2c(-c3cc(C)[nH]n3)n[nH]c2=S)cc1OC	.	.	.	11*	.
CC[n+]1c(/C=C/C=C/N(C(C)=O)c2ccccc2)sc2ccccc21	0	.	.	.	-6
CCCOc1ccc(C(=O)NNC(=S)NC(=O)c2ccccc2)cc1	-2	.	.	1	-5
COCCCn1[nH]c2c3c(ccc2c1=O)C(=O)c1ccccc1C3=O	0	84*	86*	.	-27
CCCCOc1ccc(Cc2cnc(N)nc2N)cc1	?	66	6	1	-8
Cc1cc(=O)oc2c(N)c(O)ccc12	1	-8	7	12*	-11
C/C=C/c1ccc2c(c1)O[C@H](CN(C)C(=O)c1ccccn1)[C@@H](C)CN([C@H](C)CO)S2(=O)=O	.	.	.	0	.
COc1cccc(CN2CC3(C2)CN(C(=O)C2CC2)[C@@H](CO)c2[nH]c4cc(OC)ccc4c23)c1	.	.	.	1	.
O=C(NC1CCSc2ccccc21)c1ccc([N+](=O)[O-])cc1 (stereo not drawn)	-1	1	4	1	-20
S=C(NCCCCc1ccccc1)NCc1ccccc1	55*	7	-6	0	2
O=S(=O)(Nc1ccc(N=Nc2ccccc2)cc1)c1ccccc1	102*	-2	-10	.	-5
O=C1NC(=S)S/C1=C\c1ccc(SCc2ccccc2)o1	1	90*	93*	.	-19
O=C(C1CCOCC1)N1CC2(C1)[C@@H](c1ccccc1)[C@H](CO)N2Cc1ccc(Cl)cc1	.	.	.	-2	.
C[C@@H]1CN([C@H](C)CO)C(=O)c2cc(NS(=O)(=O)c3cccs3)ccc2O[C@H]1CN(C)CC1CC1	.	.	.	1	.
COc1ccc2c3c(n(C)c2c1)[C@H](CO)N(C(=O)C1CCCCC1)CC31CCN(C(=O)CN(C)C)CC1	.	.	.	0	.
CC(C)c1nc(SCC(=O)Nc2ccc(N3CCOCC3)cc2)c2ccccc2n1	25*	-5	-5	.	-5
O=C(NNC1=C(C(=O)C(F)(F)F)CCC1)c1cccc(Cl)c1	54*	99*	100*	.	-27
COc1ccc(-c2cc(-c3cc(OC)ccc3O)[nH]n2)cc1	?	1	1	.	-56
Cc1ccc(-c2ccc(C3C4C=CCC[C@@]4(C)C(=O)N3Cc3ccccc3)c(F)c2)cc1 (stereo partly drawn)	.	81*	0	.	.
CC(=O)/C(N=Nc1cccc(C(F)(F)F)c1)=C(\C)O	1	2	6	0	-11
C=CCSc1nnc(NC(=O)CSCc2c(C)noc2C)s1	20	2	4	1	-1
CN1CCN(C(=O)C[C@H]2C[C@H]3c4cc(NC(=O)c5ccc6c(c5)OCO6)ccc4O[C@H]3[C@@H](CO)O2)CC1	.	.	.	0	.
O=C(O)c1cn(-c2ccc(F)cc2)c2cc(Cl)c(F)cc2c1=O	2	97*	48	1	-21
Cc1cc(C)n(-c2nc(-c3ccccc3)cs2)n1	0	76	0	.	-39
SMILES	PfHsp40 yeast	Sa ugtP lethal	RN4220 kill	TcdB inh	PrP UTR inh
CC(C)c1ccc(-c2nnn(Cc3nc4ccccc4s3)n2)cc1	0	85*	1	.	-11
CCOC(=O)c1c(NS(=O)(=O)c2ccc(Br)cc2)sc2c1CCC2	1	98*	112*	.	-2
CCN1CCN(C(c2ccc(C(F)(F)F)cc2)c2ccc3cccnc3c2O)CC1 (stereo not drawn)	60*	37	14	0	4
CC(=NNC(=O)c1ccc(CSc2nncn2C)cc1)c1ccc(C#N)cc1	.	11	5	.	.
CCCn1nc(C(=O)N2CCN(S(=O)(=O)c3ccc(C)c(C)c3)CC2)c2ccccc2c1=O	69*	-1	5	1	-3
O=C(NCCc1cccc(Cl)c1)c1ccc(Cl)c([N+](=O)[O-])c1	15	-8	2	11*	-9
Cc1[nH]n(-c2ccccc2)c(=O)c1N=Nc1nccs1	36*	44	66	.	7
CC(=N/N=C1/NC(=O)CS1)c1cccs1	.	18	6	.	.
COC(=O)c1ccc(C23CC4(C2)C(CN(Cc2ccc(-c5ccccc5)cc2)C4c2ccccc2)C3c2ccc(C(F)(F)F)cc2)cc1 (stereo not drawn)	.	-4	1	.	.
